# The full ranking holds about 9,900 sequences; the median of “r (bound/input frequency ratio)” is about 0.7, and the highest 2% start at about 6.5. This is one part of a sample in which the highest values are shown more often than they occur.
# B1: ENSMUSG00000029028.179|Lrrc47|115:119 (ssRNA)
# RNA: GGGAGUUCUACAGUCCGACGAUCGCUUCGAUAUCCGCAUGCUAACAGAUGCUUCGUGGACUGUGCCUCACACAUGGCCCUGCAGGCUCCAUGUCAGCGUGUCCCACUAUUCAUGUCCCAUCUCUGUGCAUCCUGACUGCGCACAUCCCAUCUCCGCAACACAACGCAUCUGUACCAGCACACAGCUGCCAUCCCUCGAGCCACAGUGCCUGGUCCUAAGGACCCAGCAGCUGCACAGAGGACUUGGUGGCCCCGUGCCUUGCCAUCUGGCUGAGAAGAGAACCAGACCCUCAGCCUUCCCCCUCUCUUGCGGUCGCACUAGUGUGGAAUUCUCGGGUGUCAAGG
# B2: ENSMUSG00000058297.511|Spock2 (ssRNA)
# RNA: GGGAGUUCUACAGUCCGACGAUCGCUUCGAUAUCCGCAUGCUAAGGAGGCAAAGUUGGUGAGAGUCCUGGGACAUCUUACCCCCAGUGUUCCACAGGAGUCGUGACCACGUGUGAUGGGUGGGCACAGGUCUGCCUUGCUCCAGCCCCCUCCCUUGGUUUCUGUUGGUACCCAUUUGGCUUUUAUCUGCUUUCUGCUUCACCACUAAGUGCGUAGGUGGGGUCUUUUGAUAUCGGCUCCCCAAAGCCCAAGCCCACAGCCCUAGGAGAGAACCAGGGGCCCAUCUUUGACACCUGGGCCAUCACUCUUGCGGUCGCACUAGUGUGGAAUUCUCGGGUGUCAAGG
# B3: ENSMUSG00000090935.640|Synj2bp|188:194 (ssRNA)
# RNA: GGGAGUUCUACAGUCCGACGAUCGCUUCGAUAUCCGCAUGCUAAGAAUAAAGUAUUUUCCUAGGACUACAUAGUUGGUAAAAGAGAAUCAUGAUUUAAACUCUGGACUAUGGAUGGCAGUAUCAGUAAUAUUCCCUCAUAGCUAGCAGUCCUCAUGCAAGGUCUCUGAACAAAAGCAACGUAUCACCUGCAAAUGCUUGGGUUUCAUCCCAUUCUUAUGGAGUGAGAUGACACACACCCAGCCAGCAACUCUGUCCUUCUAGGUAACUGGUUCAUGCUGAACCUUGAGAUUCACCACUGUCAGCUCUUGCGGUCGCACUAGUGUGGAAUUCUCGGGUGUCAAGG
# B4: ENSMUSG00000032194.203|Kank2|47:51 (ssRNA)
# RNA: GGGAGUUCUACAGUCCGACGAUCGCUUCGAUAUCCGCAUGCUACUGCACCUUUCUCUAACUGGGGUUCCUUUCUGGCCCCAGGAUCUCACACACGUUCGUGGGGGGAUUUUGUUGUUGUUUCUUUGUUUCUUUUCUUCAUAAAGAAGAAAAAGGAAACAACUUCUAGAUGUGCCUUGCGAUAGGGAGGACUUUGUCCUCUCAAGUCUCCCUGUCGUAUCCAGAUCACAGCUGAACCCACUGGGCCUUGGCGCCAAACCUCAGCAGGGCAGCAUUGAGACUCAUGGACUAAAGGAAAGUGUUCACUCUUGCGGUCGCACUAGUGUGGAAUUCUCGGGUGUCAAGG
# B5: ENSMUSG00000004113.196|Cacna1b (ssRNA)
# RNA: GGGAGUUCUACAGUCCGACGAUCGCUUCGAUAUCCGCAUGCUACUGGCUCCUCUGCUCAACCAAGUGCCUGAUCUCUGGCUCUGAGCAUCGUGGAUGAGGUACGGCCUCAGGAAGCAUCGGGUGGAUUGGGUGGGAGCUGCUCAGAGCAGCACGGGGGCUUGUGUCUUAGGGACAUUGACAGUGUCCAUCAGCAUGUCAGAGAAGCAGCUGUAGUGCCCGUGUUUCUCCCUGAGUCAUGGGUUCUGAAGAAGCCAGAGCGGCACAAUGCGUGCUUGCAUGAGGCACUUUCAGCCUUUUUAAAUCUCUUGCGGUCGCACUAGUGUGGAAUUCUCGGGUGUCAAGG
# B6: ENSMUSG00000061578.342|Ksr2 (ssRNA)
# RNA: GGGAGUUCUACAGUCCGACGAUCGCUUCGAUAUCCGCAUGCUAUGCCCUUAAGCUAGGGUCCUUCAAGCAUCCACAGACUUAGAGUGUGGUGGUAACAUGCUUGUAAUCCUGGCACUCUGGAGGCUGAGGCAGGAGGAUAACAAGUCUAGACUAUAUAUGAUUUCUGAGGGUCUGUUAGUGAAUAAGUACCUGGAUGACAUGGGACAAGUCCCAGCCUUCCCUGCUCCUGCGCUGCUCUUCCUCUUAUGGGAUAGGGUCUAGGUCAAAUGUCACCUCUUCACUCUUGCUCUUUCCUGACCUCCCUCUUGCGGUCGCACUAGUGUGGAAUUCUCGGGUGUCAAGG
# B7: ENSMUSG00000028439.70|Fam219a|208:212 (ssRNA)
# RNA: GGGAGUUCUACAGUCCGACGAUCGCUUCGAUAUCCGCAUGCUAAAGGCCAGGAGGCCAAAUGUAAGCGUUGGGUGAAGGGAUCACAGGGCCGGAAGGUUGGCCCCAGCCAGUGAAGCCAUGAAUCCCCCCCAAGCCCGGCUUGGAAAGGAAGGAAAGGGGUUUUGAGAAGAAAAGGAUCCAAGCAAUGGGGGCAGUUCUCACACCUCAGAGCCCCUCUCCCCAAACCCUGUGCCAGCCCAUAUACCUAUUACACAUUUCCCCUCAUCUCCAGAUGGGAAGCCUGGCAGCGCUGUCCAAAGGGACUCUUGCGGUCGCACUAGUGUGGAAUUCUCGGGUGUCAAGG
# B8: ENSMUSG00000031028.478|Tub (ssRNA)
# RNA: GGGAGUUCUACAGUCCGACGAUCGCUUCGAUAUCCGCAUGCUACUCUUUCUCCCAUGGUUCUGAGCAGGCGACUGUCAAGGAAGUGUGUUGUCAGUUCACUGGAGGAGGAGCUGAGAUGUGCACCCUUUUAAAUGAACAUGGGGUGGUGAUGGUGCCUUAACAAUCUUGACACUAAGGUGAAGCAAGCAAGUAAGGUGUGUGCCUCUGGGAAGACAGGAGUCGGAAGCCAAGGUGUGUGGCAACAGUCUGGAAGAGAGCUUUUGGUAAUCAUACCGUCUUCAGUGACAAGGCAACAAUGCUGUCUCUUGCGGUCGCACUAGUGUGGAAUUCUCGGGUGUCAAGG
# B9: ENSMUSG00000031028.479|Tub|35:40;147:153;184:190 (ssRNA)
# RNA: GGGAGUUCUACAGUCCGACGAUCGCUUCGAUAUCCGCAUGCUACUCCCAUGGUUCUGAGCAGGCGACUGUCAAGGAACACACAUGUCAGUUCACUGGAGGAGGAGCUGAGAUGUGCACCCUUUUAAAUGAACAUGGGGUGGUGAUGGUGCCUUAACAAUCUUGACACUAAGGUGAAGCAAGCAAGUAAGCACACACCCUCUGGGAAGACAGGAGUCGGAAGCCAAGCACACACGCAACAGUCUGGAAGAGAGCUUUUGGUAAUCAUACCGUCUUCAGUGACAAGGCAACAAUGCUGUAAAGUGCUCUUGCGGUCGCACUAGUGUGGAAUUCUCGGGUGUCAAGG
# B10: ENSMUSG00000031028.482|Tub|17:22;129:135;166:172 (ssRNA)
# RNA: GGGAGUUCUACAGUCCGACGAUCGCUUCGAUAUCCGCAUGCUAGGCGACUGUCAAGGAACACACAUGUCAGUUCACUGGAGGAGGAGCUGAGAUGUGCACCCUUUUAAAUGAACAUGGGGUGGUGAUGGUGCCUUAACAAUCUUGACACUAAGGUGAAGCAAGCAAGUAAGCACACACCCUCUGGGAAGACAGGAGUCGGAAGCCAAGCACACACGCAACAGUCUGGAAGAGAGCUUUUGGUAAUCAUACCGUCUUCAGUGACAAGGCAACAAUGCUGUAAAGUGGGUUUGUUUGGUUUUGUUCUCUUGCGGUCGCACUAGUGUGGAAUUCUCGGGUGUCAAGG
# B11: ENSMUSG00000031028.480|Tub (ssRNA)
# RNA: GGGAGUUCUACAGUCCGACGAUCGCUUCGAUAUCCGCAUGCUAUGGUUCUGAGCAGGCGACUGUCAAGGAAGUGUGUUGUCAGUUCACUGGAGGAGGAGCUGAGAUGUGCACCCUUUUAAAUGAACAUGGGGUGGUGAUGGUGCCUUAACAAUCUUGACACUAAGGUGAAGCAAGCAAGUAAGGUGUGUGCCUCUGGGAAGACAGGAGUCGGAAGCCAAGGUGUGUGGCAACAGUCUGGAAGAGAGCUUUUGGUAAUCAUACCGUCUUCAGUGACAAGGCAACAAUGCUGUAAAGUGGGUUUGCUCUUGCGGUCGCACUAGUGUGGAAUUCUCGGGUGUCAAGG
# B12: ENSMUSG00000031028.481|Tub (ssRNA)
# RNA: GGGAGUUCUACAGUCCGACGAUCGCUUCGAUAUCCGCAUGCUAUGAGCAGGCGACUGUCAAGGAAGUGUGUUGUCAGUUCACUGGAGGAGGAGCUGAGAUGUGCACCCUUUUAAAUGAACAUGGGGUGGUGAUGGUGCCUUAACAAUCUUGACACUAAGGUGAAGCAAGCAAGUAAGGUGUGUGCCUCUGGGAAGACAGGAGUCGGAAGCCAAGGUGUGUGGCAACAGUCUGGAAGAGAGCUUUUGGUAAUCAUACCGUCUUCAGUGACAAGGCAACAAUGCUGUAAAGUGGGUUUGUUUGGUCUCUUGCGGUCGCACUAGUGUGGAAUUCUCGGGUGUCAAGG
# B13: ENSMUSG00000031028.483|Tub (ssRNA)
# RNA: GGGAGUUCUACAGUCCGACGAUCGCUUCGAUAUCCGCAUGCUAUGUCAAGGAAGUGUGUUGUCAGUUCACUGGAGGAGGAGCUGAGAUGUGCACCCUUUUAAAUGAACAUGGGGUGGUGAUGGUGCCUUAACAAUCUUGACACUAAGGUGAAGCAAGCAAGUAAGGUGUGUGCCUCUGGGAAGACAGGAGUCGGAAGCCAAGGUGUGUGGCAACAGUCUGGAAGAGAGCUUUUGGUAAUCAUACCGUCUUCAGUGACAAGGCAACAAUGCUGUAAAGUGGGUUUGUUUGGUUUUGUUUUUUCUCUCUUGCGGUCGCACUAGUGUGGAAUUCUCGGGUGUCAAGG
# B14: ENSMUSG00000031028.482|Tub (ssRNA)
# RNA: GGGAGUUCUACAGUCCGACGAUCGCUUCGAUAUCCGCAUGCUAGGCGACUGUCAAGGAAGUGUGUUGUCAGUUCACUGGAGGAGGAGCUGAGAUGUGCACCCUUUUAAAUGAACAUGGGGUGGUGAUGGUGCCUUAACAAUCUUGACACUAAGGUGAAGCAAGCAAGUAAGGUGUGUGCCUCUGGGAAGACAGGAGUCGGAAGCCAAGGUGUGUGGCAACAGUCUGGAAGAGAGCUUUUGGUAAUCAUACCGUCUUCAGUGACAAGGCAACAAUGCUGUAAAGUGGGUUUGUUUGGUUUUGUUCUCUUGCGGUCGCACUAGUGUGGAAUUCUCGGGUGUCAAGG
# B15: ENSMUSG00000031028.479|Tub (ssRNA)
# RNA: GGGAGUUCUACAGUCCGACGAUCGCUUCGAUAUCCGCAUGCUACUCCCAUGGUUCUGAGCAGGCGACUGUCAAGGAAGUGUGUUGUCAGUUCACUGGAGGAGGAGCUGAGAUGUGCACCCUUUUAAAUGAACAUGGGGUGGUGAUGGUGCCUUAACAAUCUUGACACUAAGGUGAAGCAAGCAAGUAAGGUGUGUGCCUCUGGGAAGACAGGAGUCGGAAGCCAAGGUGUGUGGCAACAGUCUGGAAGAGAGCUUUUGGUAAUCAUACCGUCUUCAGUGACAAGGCAACAAUGCUGUAAAGUGCUCUUGCGGUCGCACUAGUGUGGAAUUCUCGGGUGUCAAGG
# B16: ENSMUSG00000031028.484|Tub (ssRNA)
# RNA: GGGAGUUCUACAGUCCGACGAUCGCUUCGAUAUCCGCAUGCUAGGAAGUGUGUUGUCAGUUCACUGGAGGAGGAGCUGAGAUGUGCACCCUUUUAAAUGAACAUGGGGUGGUGAUGGUGCCUUAACAAUCUUGACACUAAGGUGAAGCAAGCAAGUAAGGUGUGUGCCUCUGGGAAGACAGGAGUCGGAAGCCAAGGUGUGUGGCAACAGUCUGGAAGAGAGCUUUUGGUAAUCAUACCGUCUUCAGUGACAAGGCAACAAUGCUGUAAAGUGGGUUUGUUUGGUUUUGUUUUUUCUUUCUCUCUCUUGCGGUCGCACUAGUGUGGAAUUCUCGGGUGUCAAGG
# Molecular target: TDP-43 (Homo sapiens, UniProt Q13148 1-414)
# Assay: RNA Bind-n-Seq with designed 260-mer pool; 25 mM Tris-HCl, 150 mM KCl, 3 mM MgCl2, BSA (printed 500 mg/mL), 20 units/mL SUPERase IN; pH not stated; 500 nM RNA pool, 1 h, 4 C; TDP-43 5, 50, 500 nM; high values mean tight binding
# Details: protein: recombinant; tags: SBP (GST cleaved off with PreScission; pGEX-GST-SBP)
# Summary of the method: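 The incubation lasted 1 h at 4 °C and used 500 nM of an in vitro-transcribed 260-nt 3′ UTR oligo pool with recombinant SBP-tagged TDP-43 at 5, 50 or 500 nM immobilized on streptavidin beads. It took place in 25 mM Tris-HCl, 150 mM KCl, 3 mM MgCl2, BSA and SUPERase IN. Bound RNA was washed, eluted with biotin, converted to cDNA, PCR-amplified and sequenced to give R, each oligo's normalized abundance in the bound sample divided by that in input. Two independent protein batches provided the duplicates.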
# Sequence of TDP-43 (Q13148 whole entry): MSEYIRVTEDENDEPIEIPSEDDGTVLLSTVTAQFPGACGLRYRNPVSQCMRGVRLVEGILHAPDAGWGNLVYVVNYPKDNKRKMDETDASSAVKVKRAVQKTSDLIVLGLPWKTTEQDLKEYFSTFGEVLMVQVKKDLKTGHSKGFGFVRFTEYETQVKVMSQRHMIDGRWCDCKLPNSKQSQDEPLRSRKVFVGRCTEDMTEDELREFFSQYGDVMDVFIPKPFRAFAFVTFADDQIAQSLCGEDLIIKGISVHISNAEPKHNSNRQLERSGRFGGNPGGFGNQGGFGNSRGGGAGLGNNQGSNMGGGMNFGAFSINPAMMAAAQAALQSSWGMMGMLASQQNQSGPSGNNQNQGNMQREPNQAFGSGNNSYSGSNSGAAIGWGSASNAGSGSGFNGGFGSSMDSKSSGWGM
row,Binder,binding signal
1,B1,0.745 R (bound/input frequency ratio)
2,B2,1.02 R (bound/input frequency ratio)
3,B3,0.142 R (bound/input frequency ratio)
4,B4,0.294 R (bound/input frequency ratio)
5,B5,1.41 R (bound/input frequency ratio)
6,B6,0.306 R (bound/input frequency ratio)
7,B7,0.319 R (bound/input frequency ratio)
8,B8,2.52 R (bound/input frequency ratio)
9,B9,0.829 R (bound/input frequency ratio)
10,B10,1.47 R (bound/input frequency ratio)
11,B11,6.51 R (bound/input frequency ratio)
12,B12,5.19 R (bound/input frequency ratio)
13,B13,3.98 R (bound/input frequency ratio)
14,B14,6.54 R (bound/input frequency ratio)
15,B15,6.66 R (bound/input frequency ratio)
16,B16,4.79 R (bound/input frequency ratio)

# — article PMC12864922, “TDP-43 directly inhibits mRNA accumulation in neurites through modulation of mRNA stability”
